Experimental data taken from the supplement of paper PMC10849652.
The full data set covers some 7,900 targets. This sample favours those with a hit. About 0.6% of all pairs of compound and target were hits.

How the values were obtained:
Test in all cases: log2 fold change, soluble protein after heating vs DMSO (PISA); higher = thermal stabilisation; K562 cells, 10 uM, 30 min; active = over 0.2 and 3.5 SD of the protein, either way, in both replicates (recomputed)
[1] = compound: CN1CCN(CCOc2cc(OC3CCOCC3)c3c(Nc4c(Cl)ccc5c4OCO5)ncnc3c2)CC1 [saracatinib]
Procedure, shortened: (§1)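 Quantification of soluble protein used TMTpro 16plex LC-MS/MS, with channel sums equalised. Samples were the supernatant after 21,000xg for 90 min of pooled aliquots from K562 cells (2×10^6 cells/mL) treated with 10 μM compound for 30 min, heated for 3 min over 48°C-58°C, and extracted in PBS with 0.5% NP-40 at 4°C. Values, from duplicates, describe thermal stability against control samples on a log2 fold-change scale.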

[2] = compound: CN1CCN(c2nc(C3=C(c4c[nH]c5ccccc45)C(=O)NC3=O)c3ccccc3n2)CC1 [sotrastaurin]
Procedure, shortened: as §1

[3] = compound: CN1CC[C@H](c2c(O)cc(O)c3c(=O)cc(-c4ccccc4Cl)oc23)[C@H](O)C1 [alvocidib]
Procedure, shortened: as §1

[4] = compound: CN1CCc2c(c3ccccc3n2Cc2ccc(C(=O)NO)cc2)C1 [Tubastatin A]
Procedure, shortened: as §1

[5] = compound: CNC(=O)C1=CC=CC=C1NC2=NC(=NC=C2Cl)NC3=C(C=C(C=C3)N4CCOCC4)OC
Procedure, shortened: as §1

[6] = compound: CNC(=O)c1ccc(Nc2ncc(C(F)(F)F)c(NCc3nccnc3N(C)S(C)(=O)=O)n2)cc1 [defactinib]
Procedure, shortened: as §1

[7] = compound: CNCc1ccc(-c2[nH]c3cc(F)cc4c3c2CCNC4=O)cc1 [rucaparib]
Procedure, shortened: as §1

[8] = compound: CNc1nc(-c2ccc3c(N)n[nH]c3c2)cc(N2C[C@@H](C(=O)NC3CCCCC3)CC[C@H]2C)n1
Procedure, shortened: as §1

[9] = compound: COC(=O)N[C@@H](C)CNc1nccc(-c2cn(C(C)C)nc2-c2cc(Cl)cc(NS(C)(=O)=O)c2F)n1 [encorafenib]
Procedure, shortened: as §1

[10] = compound: COC(=O)[C@H](CCSC)NC(=O)C1=C(C=C(C=C1)NC[C@H](CS)N)C2=CC=CC=C2
Procedure, shortened: as §1

[11] = compound: COC1=CC=C(C=C1)CN2C=CC3=C2C=C(C=C3)C(=O)NO
Procedure, shortened: as §1

[12] = compound: CON(C)C(=O)N1N=C(c2cc(F)ccc2F)S[C@@]1(CCCN)c1ccccc1 [filanesib]
Procedure, shortened: as §1

[13] = compound: CO[C@H]1C[C@@H]2CC[C@@H](C)[C@@](O)(O2)C(=O)C(=O)N2CCCC[C@H]2C(=O)O[C@H]([C@H](C)C[C@@H]2CC[C@H](n3cnnn3)[C@H](OC)C2)CC(=O)[C@H](C)/C=C(\C)[C@@H](O)[C@@H](OC)C(=O)[C@H](C)C[C@H](C)/C=C/C=C/C=C/1C [zotarolimus]
Procedure, shortened: as §1

[14] = compound: COc1cc(C(=O)O)ccc1NC(=O)[C@@H]1N[C@@H](CC(C)(C)C)[C@](C#N)(c2ccc(Cl)cc2F)[C@H]1c1cccc(Cl)c1F [idasanutlin]
Procedure, shortened: as §1

[15] = compound: COc1cc(Nc2ncc3c(n2)-c2ccc(Cl)cc2C(c2c(F)cccc2OC)=NC3)ccc1C(=O)O [alisertib]
Procedure, shortened: as §1

[16] = compound: COc1cc2nc(-c3cc(F)ccc3O)nc(N[C@@H]3CNC[C@H]3C(C)(C)O)c2cc1OC
Procedure, shortened: as §1

[17] = compound: COc1cc2ncnc(Nc3ccc(F)c(Cl)c3)c2cc1OCCCN1CCOCC1 [gefitinib]
Procedure, shortened: as §1

[18] = compound: COc1cccc2cc(-c3nc([C@H]4CC[C@H](C(=O)O)CC4)n4ncnc(N)c34)[nH]c12
Procedure, shortened: as §1

[19] = compound: CS(=O)(=O)CCNCc1ccc(-c2ccc3ncnc(Nc4ccc(OCc5cccc(F)c5)c(Cl)c4)c3c2)o1 [lapatinib]
Procedure, shortened: as §1

[20] = compound: CS(=O)(=O)N1CCN(Cc2cc3nc(-c4cccc5[nH]ncc45)nc(N4CCOCC4)c3s2)CC1 [pictilisib]
Procedure, shortened: as §1

Measured: log2 fold change

STOM (UniProt P27105)
UniProt P27105, sequence (P27105 whole entry, looked up): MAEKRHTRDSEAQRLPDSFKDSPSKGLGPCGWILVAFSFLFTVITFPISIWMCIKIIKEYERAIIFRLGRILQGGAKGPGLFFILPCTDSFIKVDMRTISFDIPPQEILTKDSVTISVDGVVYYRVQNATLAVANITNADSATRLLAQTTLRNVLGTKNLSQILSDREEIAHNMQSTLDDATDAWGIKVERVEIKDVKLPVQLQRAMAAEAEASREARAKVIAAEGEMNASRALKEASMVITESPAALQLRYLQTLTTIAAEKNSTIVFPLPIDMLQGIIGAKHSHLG
inactive: [1] -0.015 | [2] 0.039 | [3] 0.169 | [4] 0.016 | [5] -0.019 | [6] 0.068 | [7] 0.006 | [8] -0.03 | [9] 0.016 | [10] 0.002 | [11] 0.004 | [12] -0.068 | [13] -0.083 | [14] 0.046 | [15] -0.154 | [16] -0.045 | [17] -0.062 | [18] -0.004 | [19] 0.067 | [20] -0.022

TIMM21 (UniProt Q9BVV7)
UniProt Q9BVV7, sequence (Q9BVV7 whole entry, looked up): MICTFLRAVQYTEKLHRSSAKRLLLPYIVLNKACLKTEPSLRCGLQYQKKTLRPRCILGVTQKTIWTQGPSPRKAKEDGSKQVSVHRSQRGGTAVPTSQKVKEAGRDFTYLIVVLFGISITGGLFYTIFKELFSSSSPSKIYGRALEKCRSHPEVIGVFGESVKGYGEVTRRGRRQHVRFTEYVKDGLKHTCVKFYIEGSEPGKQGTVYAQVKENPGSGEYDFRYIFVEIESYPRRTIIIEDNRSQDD
inactive: [1] 0 | [2] -0.001 | [3] -0.05 | [4] -0.048 | [5] -0.025 | [6] -0.007 | [7] -0.04 | [8] -0.016 | [9] 0.063 | [10] 0.051 | [11] -0.038 | [12] -0.171 | [13] 0.03 | [14] -0.078 | [15] 0.054 | [16] -0.205 | [17] -0.006 | [18] 0.01 | [19] -0.008 | [20] 0.055

SNX5 (UniProt Q9Y5X3)
inactive: [1] 0 | [2] -0.006 | [3] -0.061 | [4] -0.013 | [5] -0.117 | [6] -0.014 | [7] -0.054 | [8] 0.012 | [9] 0.03 | [10] 0.006 | [11] -0.06 | [12] -0.172 | [13] 0.015 | [14] -0.015 | [15] -0.012 | [16] -0.066 | [17] -0.136 | [18] 0.008 | [19] 0.01 | [20] -0.085

TFR2 (UniProt Q9UP52)
UniProt Q9UP52, sequence (Q9UP52 whole entry, looked up): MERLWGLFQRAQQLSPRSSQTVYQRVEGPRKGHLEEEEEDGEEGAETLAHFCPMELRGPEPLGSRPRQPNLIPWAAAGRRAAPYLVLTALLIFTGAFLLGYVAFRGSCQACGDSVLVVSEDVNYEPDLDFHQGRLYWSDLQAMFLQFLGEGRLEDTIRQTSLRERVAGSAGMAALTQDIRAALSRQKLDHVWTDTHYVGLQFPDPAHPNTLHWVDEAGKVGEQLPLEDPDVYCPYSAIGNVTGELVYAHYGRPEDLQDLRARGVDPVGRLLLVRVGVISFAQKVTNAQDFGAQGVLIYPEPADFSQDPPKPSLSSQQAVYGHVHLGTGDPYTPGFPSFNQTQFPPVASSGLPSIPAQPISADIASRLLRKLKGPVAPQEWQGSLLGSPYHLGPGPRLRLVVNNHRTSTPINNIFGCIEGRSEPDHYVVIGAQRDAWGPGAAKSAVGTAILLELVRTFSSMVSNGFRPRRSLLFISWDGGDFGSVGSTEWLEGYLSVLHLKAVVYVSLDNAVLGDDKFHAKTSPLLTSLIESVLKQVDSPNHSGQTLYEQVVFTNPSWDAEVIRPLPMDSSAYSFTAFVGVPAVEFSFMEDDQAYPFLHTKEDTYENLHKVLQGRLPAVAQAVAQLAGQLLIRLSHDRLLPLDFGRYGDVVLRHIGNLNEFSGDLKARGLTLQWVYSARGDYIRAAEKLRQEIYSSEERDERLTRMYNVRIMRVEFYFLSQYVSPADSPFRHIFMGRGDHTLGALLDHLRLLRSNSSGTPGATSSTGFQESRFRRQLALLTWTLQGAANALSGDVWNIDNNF
inactive: [1] 0.007 | [2] -0.031 | [3] 0.029 | [4] -0.053 | [5] 0.006 | [6] 0.029 | [7] 0.029 | [8] -0.129 | [9] -0.015 | [10] 0.009 | [11] -0.066 | [12] 0.011 | [13] -0.06 | [14] 0.035 | [15] -0.04 | [16] 0.011 | [17] -0.035 | [18] 0.041 | [19] -0.011 | [20] 0.05

THADA (UniProt Q6YHU6)
UniProt Q6YHU6, sequence (Q6YHU6 whole entry, looked up): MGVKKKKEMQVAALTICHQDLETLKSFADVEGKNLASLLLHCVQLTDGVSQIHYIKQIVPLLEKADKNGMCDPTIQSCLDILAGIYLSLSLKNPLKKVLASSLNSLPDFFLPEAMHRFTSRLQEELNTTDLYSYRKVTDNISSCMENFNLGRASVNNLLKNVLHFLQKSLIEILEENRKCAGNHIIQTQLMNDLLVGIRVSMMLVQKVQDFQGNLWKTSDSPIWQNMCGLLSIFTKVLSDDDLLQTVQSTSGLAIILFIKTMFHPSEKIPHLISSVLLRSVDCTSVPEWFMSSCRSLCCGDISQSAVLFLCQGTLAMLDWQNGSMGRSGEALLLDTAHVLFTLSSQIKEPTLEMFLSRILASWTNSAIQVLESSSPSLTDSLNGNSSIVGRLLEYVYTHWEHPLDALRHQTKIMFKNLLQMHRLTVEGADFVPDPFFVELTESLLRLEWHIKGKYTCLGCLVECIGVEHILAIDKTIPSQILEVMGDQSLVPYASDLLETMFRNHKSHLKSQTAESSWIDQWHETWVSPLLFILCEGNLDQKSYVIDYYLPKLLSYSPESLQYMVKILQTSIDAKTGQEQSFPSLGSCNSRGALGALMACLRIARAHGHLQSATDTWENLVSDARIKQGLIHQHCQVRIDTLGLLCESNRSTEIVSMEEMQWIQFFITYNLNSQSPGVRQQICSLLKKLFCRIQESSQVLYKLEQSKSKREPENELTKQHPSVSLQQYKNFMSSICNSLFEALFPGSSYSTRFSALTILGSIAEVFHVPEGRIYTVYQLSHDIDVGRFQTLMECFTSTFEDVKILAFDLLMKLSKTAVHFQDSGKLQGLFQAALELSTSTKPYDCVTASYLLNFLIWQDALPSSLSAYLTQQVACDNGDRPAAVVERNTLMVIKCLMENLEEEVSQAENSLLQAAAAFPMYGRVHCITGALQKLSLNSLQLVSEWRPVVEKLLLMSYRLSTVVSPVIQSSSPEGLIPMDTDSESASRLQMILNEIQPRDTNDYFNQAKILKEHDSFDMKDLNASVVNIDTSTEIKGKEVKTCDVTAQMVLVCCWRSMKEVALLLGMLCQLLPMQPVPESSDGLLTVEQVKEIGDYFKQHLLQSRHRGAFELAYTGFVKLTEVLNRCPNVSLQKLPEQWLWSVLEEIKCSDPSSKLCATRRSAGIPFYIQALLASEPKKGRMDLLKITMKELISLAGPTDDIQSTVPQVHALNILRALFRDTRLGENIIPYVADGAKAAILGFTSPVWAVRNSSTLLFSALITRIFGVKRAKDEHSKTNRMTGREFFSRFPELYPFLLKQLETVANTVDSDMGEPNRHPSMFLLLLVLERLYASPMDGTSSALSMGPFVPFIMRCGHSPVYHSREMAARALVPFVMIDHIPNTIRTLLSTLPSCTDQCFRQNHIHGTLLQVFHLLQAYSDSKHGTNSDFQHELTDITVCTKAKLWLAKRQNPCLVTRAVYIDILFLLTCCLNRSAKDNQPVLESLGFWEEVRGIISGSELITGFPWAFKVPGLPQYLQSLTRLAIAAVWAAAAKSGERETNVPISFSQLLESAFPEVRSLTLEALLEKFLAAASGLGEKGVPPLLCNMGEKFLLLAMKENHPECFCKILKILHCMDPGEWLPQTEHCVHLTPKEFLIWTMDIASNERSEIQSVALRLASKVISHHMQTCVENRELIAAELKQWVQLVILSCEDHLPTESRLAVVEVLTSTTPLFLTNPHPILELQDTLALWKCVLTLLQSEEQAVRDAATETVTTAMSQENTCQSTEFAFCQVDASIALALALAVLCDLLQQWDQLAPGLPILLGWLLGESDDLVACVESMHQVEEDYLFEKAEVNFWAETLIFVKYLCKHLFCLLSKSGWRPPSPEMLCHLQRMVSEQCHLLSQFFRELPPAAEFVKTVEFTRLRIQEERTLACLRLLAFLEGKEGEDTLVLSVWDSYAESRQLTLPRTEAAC
inactive: [1] 0 | [2] -0.104 | [3] -0.095 | [4] 0.073 | [5] -0.036 | [6] -0.079 | [7] -0.017 | [8] 0.047 | [9] 0.09 | [10] -0.014 | [11] 0.019 | [12] -0.18 | [13] -0.008 | [14] -0.081 | [15] -0.022 | [16] -0.03 | [17] -0.031 | [18] 0.014 | [19] 0.012 | [20] -0.014

SSR4 (UniProt P51571)
inactive: [1] -0.008 | [2] 0.013 | [3] -0.035 | [4] 0.006 | [5] 0.014 | [6] 0.015 | [7] 0 | [8] 0.004 | [9] -0.028 | [10] -0.007 | [11] -0.015 | [12] -0.052 | [13] 0.036 | [14] -0.012 | [15] -0.004 | [16] 0.08 | [17] -0.023 | [18] 0.047 | [19] -0.05 | [20] 0.106

SPINDOC (UniProt Q9BUA3)
UniProt Q9BUA3, sequence (Q9BUA3 whole entry, looked up): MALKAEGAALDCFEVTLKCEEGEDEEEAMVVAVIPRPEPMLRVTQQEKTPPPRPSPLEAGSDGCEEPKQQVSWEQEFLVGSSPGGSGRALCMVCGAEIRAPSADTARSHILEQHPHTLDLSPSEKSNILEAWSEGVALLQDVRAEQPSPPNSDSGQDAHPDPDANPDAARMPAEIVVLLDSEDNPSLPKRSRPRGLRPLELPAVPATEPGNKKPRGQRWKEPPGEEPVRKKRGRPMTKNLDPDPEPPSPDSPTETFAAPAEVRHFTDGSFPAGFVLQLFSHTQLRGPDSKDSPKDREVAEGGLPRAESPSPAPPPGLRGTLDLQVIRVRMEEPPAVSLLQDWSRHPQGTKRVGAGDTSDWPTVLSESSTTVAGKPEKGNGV
inactive: [1] 0.185 | [2] -0.23 | [3] 0.025 | [4] -0.121 | [5] -0.039 | [6] 0.068 | [7] 0 | [8] -0.02 | [9] 0.057 | [10] 0.049 | [11] 0.165 | [12] 0.221 | [13] -0.02 | [14] 0.008 | [15] -0.113 | [16] 0.145 | [17] 0.073 | [18] 0.017 | [19] -0.045 | [20] -0.117

SMG1 (UniProt Q96Q15)
inactive: [1] -0.039 | [2] 0.041 | [3] -0.085 | [4] 0.014 | [5] 0.042 | [6] 0 | [7] 0.025 | [8] -0.12 | [9] 0.023 | [10] 0.017 | [11] -0.142 | [12] 0.061 | [13] -0.001 | [14] -0.038 | [15] -0.002 | [16] 0.055 | [17] 0.008 | [18] -0.047 | [19] 0.003 | [20] 0.018

SMAP2 (UniProt Q8WU79)
inactive: [1] -0.047 | [2] -0.052 | [3] -0.057 | [4] 0.029 | [5] 0.107 | [6] -0.12 | [7] 0.114 | [8] -0.026 | [9] 0.087 | [10] -0.043 | [11] -0.029 | [12] 0.048 | [13] 0.045 | [14] -0.039 | [15] 0.11 | [17] 0.043 | [18] -0.072 | [19] -0.009 | [20] -0.015
active: [16] 0.247

SRSF3 (UniProt P84103)
UniProt P84103, sequence (P84103 whole entry, looked up): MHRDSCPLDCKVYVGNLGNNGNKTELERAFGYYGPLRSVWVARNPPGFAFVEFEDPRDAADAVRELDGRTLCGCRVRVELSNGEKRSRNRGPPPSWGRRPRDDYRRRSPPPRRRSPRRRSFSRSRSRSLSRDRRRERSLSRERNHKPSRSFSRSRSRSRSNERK
inactive: [1] 0.019 | [2] 0.079 | [3] 0.265 | [4] -0.026 | [5] -0.053 | [6] 0.235 | [7] 0.257 | [8] -0.022 | [9] 0.023 | [10] 0.032 | [11] -0.226 | [12] 0.193 | [13] -0.054 | [14] 0.217 | [15] -0.101 | [16] -0.011 | [17] -0.026 | [18] -0.009 | [19] -0.006 | [20] -0.018

STARD3NL (UniProt O95772)
UniProt O95772, sequence (O95772 whole entry, looked up): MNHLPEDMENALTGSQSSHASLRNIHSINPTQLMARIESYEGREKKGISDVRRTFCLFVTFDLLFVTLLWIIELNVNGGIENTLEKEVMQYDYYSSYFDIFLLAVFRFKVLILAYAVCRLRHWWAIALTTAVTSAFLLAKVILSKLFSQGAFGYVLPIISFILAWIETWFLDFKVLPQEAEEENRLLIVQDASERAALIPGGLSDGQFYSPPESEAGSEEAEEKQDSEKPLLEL
inactive: [1] 0.103 | [2] -0.004 | [3] -0.01 | [4] -0.05 | [5] 0.013 | [6] -0.007 | [7] -0.164 | [8] -0.052 | [9] 0.068 | [10] -0.046 | [11] -0.005 | [12] -0.082 | [13] -0.054 | [14] -0.19 | [15] -0.056 | [16] 0.095 | [17] 0.048 | [18] 0.075 | [19] -0.048 | [20] 0.024

SLC27A4 (UniProt Q6P1M0)
inactive: [1] -0.035 | [2] 0.035 | [3] -0.09 | [4] -0.005 | [5] -0.083 | [6] -0.084 | [7] 0.06 | [8] 0.072 | [9] 0.018 | [10] -0.05 | [11] 0.134 | [12] 0.038 | [13] 0.056 | [14] -0.084 | [15] -0.001 | [16] 0.032 | [17] 0.033 | [18] -0.022 | [19] 0.055 | [20] -0.078

SMPD4 isoform 4 (UniProt Q9NXE4)
inactive: [1] 0.154 | [2] -0.082 | [3] -0.174 | [4] 0.007 | [5] -0.041 | [6] -0.056 | [7] 0.043 | [8] -0.071 | [9] -0.081 | [10] 0 | [11] 0.051 | [12] -0.223 | [13] 0.011 | [14] -0.049 | [15] 0.145 | [16] -0.109 | [17] 0.02 | [18] -0.043 | [19] -0.013 | [20] -0.034

SUCLA2 (UniProt Q9P2R7)
UniProt Q9P2R7, sequence (Q9P2R7 whole entry, looked up): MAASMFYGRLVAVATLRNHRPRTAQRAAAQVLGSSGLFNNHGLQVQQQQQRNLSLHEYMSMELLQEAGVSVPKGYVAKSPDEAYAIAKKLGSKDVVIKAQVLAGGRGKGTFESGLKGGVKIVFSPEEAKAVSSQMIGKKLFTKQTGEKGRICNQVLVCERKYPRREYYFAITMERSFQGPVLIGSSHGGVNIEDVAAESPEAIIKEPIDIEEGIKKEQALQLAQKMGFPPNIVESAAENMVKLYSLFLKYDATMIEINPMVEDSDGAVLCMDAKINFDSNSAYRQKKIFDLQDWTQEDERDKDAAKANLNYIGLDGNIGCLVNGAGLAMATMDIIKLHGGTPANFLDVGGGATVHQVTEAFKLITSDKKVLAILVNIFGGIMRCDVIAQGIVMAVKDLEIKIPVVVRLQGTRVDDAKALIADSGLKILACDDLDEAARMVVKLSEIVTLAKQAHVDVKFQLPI
inactive: [1] -0.013 | [2] 0.03 | [3] 0.011 | [4] 0.024 | [5] 0.011 | [6] -0.037 | [7] -0.029 | [8] -0.048 | [9] 0.021 | [10] -0.008 | [11] -0.004 | [12] -0.096 | [13] 0.01 | [14] -0.074 | [15] 0.104 | [16] 0.093 | [17] 0.022 | [18] 0.018 | [19] -0.05 | [20] 0.109

SSB (UniProt P05455)
UniProt P05455, sequence (P05455 whole entry, looked up): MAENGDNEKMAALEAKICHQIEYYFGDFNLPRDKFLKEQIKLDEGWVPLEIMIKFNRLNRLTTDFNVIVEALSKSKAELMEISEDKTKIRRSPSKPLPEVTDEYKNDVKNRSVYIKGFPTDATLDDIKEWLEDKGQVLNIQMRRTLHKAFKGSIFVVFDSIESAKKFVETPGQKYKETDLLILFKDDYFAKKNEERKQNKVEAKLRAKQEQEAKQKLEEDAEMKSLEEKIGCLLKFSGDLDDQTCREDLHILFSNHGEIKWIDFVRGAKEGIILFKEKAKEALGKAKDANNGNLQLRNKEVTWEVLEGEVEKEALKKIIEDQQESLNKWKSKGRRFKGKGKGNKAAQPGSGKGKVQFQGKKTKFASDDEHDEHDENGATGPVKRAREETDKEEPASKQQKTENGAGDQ
inactive: [1] -0.001 | [2] -0.158 | [3] -0.123 | [4] 0.015 | [5] 0.016 | [6] -0.187 | [7] -0.031 | [8] -0.089 | [9] 0 | [10] 0.042 | [11] -0.036 | [12] 0.049 | [13] -0.063 | [14] 0 | [15] -0.046 | [16] -0.132 | [17] -0.016 | [18] -0.101 | [19] -0.031 | [20] -0.042

TFAM (UniProt Q00059)
inactive: [1] -0.017 | [2] 0.052 | [3] 0.116 | [4] 0.052 | [5] -0.008 | [6] 0.107 | [7] 0.042 | [8] -0.01 | [9] 0.039 | [10] 0.047 | [11] -0.035 | [12] 0.048 | [13] 0.01 | [14] 0.046 | [15] -0.1 | [16] 0.015 | [17] -0.026 | [18] -0.058 | [19] -0.012 | [20] -0.04
